From PubChem
ClpP mod – qHTS Assay for Activators of ClpP; actives 1.9% (n = 340,000); ATP-dependent Clp protease proteolytic subunit (Bacillus subtilis (strain 168)), P80244; AID 651965, 2013; purified B. subtilis ClpP, FRET peptide cleavage, 20 min; Potency, µM (titrated, usually from 57.5 µM); active means well fitted falling curve with a large enough effect; inconclusive means small, poorly fitted or top-dose-only effect; inactive means no such curve, though single readings can be large or run the other way; further: the source files actives as falling curves though it sought activators and does not explain the sign; nearly all actives have a fitted effect of over 65% in size
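Buffer: 100 mM Tris/HCl pH8, 100 mM KCl, 0.05% low protease BSA, 2.5% glycerol, 0.01% Tween-20. ClpP 10 microg/mL final; 20 min RT; delta FRET normalized to ADEP and DMSO controls.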
DT40 TDP1 no CPT – qHTS for Inhibitors of human tyrosyl-DNA phosphodiesterase 1 (TDP1): qHTS in cells in absence of CPT | DT40 Tdp1-/- hTDP1 cells, no CPT, ATP luminescence, 48 h | Potency, µM (highest dose often 46.2 µM), usual class: inhibitors | actives 15% (n = 420,000) | AID 686978, 2013; further: nearly all actives have a fitted effect of over 55% in size
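Seeded 400 DT40-hTDP1 cells/well (vehicle DMSO, no 20 nM CPT); pinned compounds; ≥48 hr at 37 °C; CellTiter-Glo luminescence as viability measure.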
TDP1 cell CPT – growth inhibition of DT40 Tdp1-/-;hTDP1 cells with camptothecin (screen for TDP1 inhibitors) | actives 12% (n = 420,000) | Potency, µM (titrated, usually from 46.2 µM), usual class: inhibitors | chicken DT40 Tdp1-/-;hTDP1 cells + 20 nM CPT, ATP luminescence, 48 h | AID 686979; further: nearly all actives have a fitted effect of over 55% in size
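Cell growth measured by CellTiter-Glo luminescence after a minimum 48 h, 37 C compound exposure with 20 nM CPT in Tdp1-knockout DT40 cells stably expressing hTDP1, seeded 400/well; qHTS titration format.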
IL1B secr inh – inflammasome signaling inhibition, IL-1 beta readout; THP-1 LPS/ATP IL-1B secretion, AlphaLISA, 16 h; hits give low values; activity change, % at 57.5 µM; actives 4.7% (n = 360,000); AID 743279; in the data active means activity change below about -50%; inconclusive means mostly about -30% to -49%
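Secreted IL-1B measured by AlphaLISA bead assay after 16 h compound exposure of THP-1 cells; compounds (final up to 57.5 uM) added 1 h before LPS (250 ng/mL) and ATP (1.25 mM) stimulation; lower signal means less secretion.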
D3 antag – blocks the human D3 dopamine receptor. actives 2.5% (n = 360,000). max response, negative = inhibition, %. AID 652054. P35462. D3R cells, DiscoveRx beta-arrestin luminescence, antagonist mode; hits give low values; in the data active means max response below about -50%; inconclusive means no clear call, values can overlap the other calls
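Cells expressing the human receptor were seeded at 1500 cells/well, incubated overnight at 37 degrees C in 5% CO2, then exposed to library compounds with dopamine controls for 90 minutes at 37 degrees C before luminescent detection.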
D3 ag – agonists of human D3 dopamine receptor. actives 0.58% (n = 410,000). max activation, %. AID 652048. P35462. D3R DiscoveRx beta-arrestin cells, luminescence, 90 min; in the data active means max activation above about 30%
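Agonist-mode cell screen: cells plated at 1500/well and incubated overnight at 37 °C, then exposed to library compounds for 90 min at 37 °C. Detection reagent was added for 30–60 min at room temperature, and luminescence was read.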
Numbers stand for hits; – = inactive; ? = inconclusive; · = not tested or not shown; [ ] = remark or other dose. An excerpt weighted towards active compounds, which were near 21% of everything screened. Unless noted, the call rests on the fitted dose curve; in most records, active means well fitted inhibition curve with a large enough effect; inconclusive means small, poorly fitted or top-dose-only effect; inactive means flat fitted curve, though single readings scatter.

SMILES | ClpP mod | DT40 TDP1 no CPT | TDP1 cell CPT | IL1B secr inh | D3 antag | D3 ag
CNc1cnc(-c2ccc(O)c(OC)c2)cn1 | – | ? | 16µM | -61 | – | –
Cc1ccccc1Nc1ncnc(N)n1 | – | – | – | – | – | –
CCN(Cc1ccccc1)C(c1ccc(C(F)(F)F)cc1)c1nnnn1C(C)(C)C (configuration not stated) | – | 20.6µM | ? | – | – | –
COc1ccc(CCn2c(=O)c3cccnc3n(CC(=O)Nc3ccc(C)cc3C)c2=O)cc1OC | – | ? | ? | · | · | –
Cc1noc(C)c1CSc1ccccc1C(=O)N(C)CC(=O)Nc1cccc(F)c1 | · | – | – | – | – | –
Cc1ccc(CCNC(=O)c2ccc(CSc3nc4ccncc4n3Cc3ccc(F)cc3)cc2)cc1 | – | 16µM | 16µM | · | · | –
COc1cccc(NS(=O)(=O)c2ccc(-n3cccn3)cc2)c1 | – | 5.8µM | ? | – | – | –
COc1ccc(C(c2nnnn2C2CCCC2)N2CCC(C)CC2)c(OC)c1 (configuration not stated) | 18µM | 21µM | 18µM | – | ? | –
COc1cc(C2Nc3ccc4ncccc4c3C3=C2C(=O)CC(C)(C)C3)cc(OC)c1O (configuration not stated) | – | ? | ? | – | – | –
C[C@H](CO)N1C[C@H](C)[C@@H](CN(C)Cc2ccc(Cl)c(Cl)c2)OCCCC[C@H](C)Oc2ccc(NC(=O)CCC(F)(F)F)cc2C1=O | – | 15µM | 23µM | – | – | –
O=C(NC1CCCCCC1)C1CCN(c2nc3ccccc3o2)CC1 | – | 16µM | ? | – | – | –
O=C(Nc1ccc2[nH]c(=O)[nH]c2c1)c1c(F)c(F)c(F)c(F)c1F | · | – | – | – | – | –
Cc1ccccc1Cn1c2ccccc2c2cnn(CC(=O)NCCCN3CCOCC3)c(=O)c21 | – | – | ? | -72 | – | –
COc1ccc(C(=O)NCCS(=O)(=O)N2CCN(C(=O)c3ccco3)CC2)cc1 | · | – | – | – | – | –
COc1ccc(C(=O)Nc2cccc(-c3nc4ncccc4o3)c2C)cc1 | – | ? | – | – | – | –
CCOc1nc(-c2ccc(Cl)cc2Cl)ccc1C#N | – | – | – | – | – | –
Cc1nn(-c2ccccc2)c(C)c1/C=N/NC(=O)c1cc(O)cc(O)c1 | – | – | – | – | – | –
COc1cc(CNc2ncnc3c2ncn3[C@H]2CN(Cc3cccc(C(F)(F)F)c3)C[C@@H](CO)O2)cc(OC)c1OC | – | 16µM | 18µM | – | – | –
CCCC[C@@H]1C[C@H]1[C@@H](NC(=O)c1cccs1)c1ccc(C(F)(F)F)cc1 | – | 21µM | ? | – | – | –
COc1cccc(Cn2c(CNC(=O)CCc3ccccc3)nc3cccnc32)c1 | – | ? | ? | · | · | –
CN(C(=O)c1cccc(NC(=O)Cc2cccc(NC(=O)C3CCN(C(=O)c4ccccc4)CC3)c2)c1)C1CCCC1 | – | ? | ? | – | – | –
CCC1CN(CC(=O)NC(C)c2cn(C)nc2C)Cc2cc(OC)ccc2O1 (configuration not stated) | · | – | –[9.04 µM] | · | · | ·
O=C(c1ccc(Cl)c(S(=O)(=O)N2CCc3ccccc32)c1)N1CCN(c2ccccc2O)CC1 | – | 23µM | ? | -73 | – | –
Cc1cccc(N2CCN(C(=O)c3ccc(Cl)c(S(=O)(=O)N4CCc5ccccc5C4)c3)CC2)c1C | – | 15µM | ? | – | – | –
COc1ccc(/C=N/NC(=O)c2cc(C)oc2C)cc1OCc1ccccc1 | · | ? | ? | – | – | –
SMILES | ClpP mod | DT40 TDP1 no CPT | TDP1 cell CPT | IL1B secr inh | D3 antag | D3 ag
C[C@H](CO)N1C[C@H](C)[C@H](CN(C)S(=O)(=O)c2ccccc2)OCc2cnnn2CCCC1=O | – | – | ? | – | – | –
Cc1cccc(N2CCN(C(=O)c3ccoc3C)CC2)c1C | – | ? | ? | – | – | 36
CC1(C)Nc2cccc3cccc(c23)N1 | · | 16.4µM | ? | – | – | –
COc1cc2c(cc1OC)CN(C(=O)CN1CCN(S(=O)(=O)c3ccccc3)CC1)CC2 | – | ? | ? | – | – | –
CCCn1c(C(CO)Nc2nc(C)cs2)nc2ccccc21 (configuration not stated) | – | – | – | – | – | –
CCOC(=O)c1c(C=O)c2sc(C)cc2n1C | · | – | – | – | – | –
CCC(C)NC(=O)CSc1nc2n[nH]c(C)c2c(=N)n1-c1ccc(C)c(Cl)c1 (configuration not stated) | – | 1.6µM | 3.3µM | · | · | –
Cc1cc(C)cc(NC(=O)C2CCCN2S(=O)(=O)c2ccc3c(c2)C(C)(C)C(=O)N3C)c1 (configuration not stated) | – | ? | 16.4µM | – | – | –
CC(C)(C)c1ccc(S(=O)(=O)N2CCN(C3CCCC3)CC2)cc1 | · | ? | ? | – | – | –
Cc1c(C(=O)OCC(=O)NC(=O)NC2CCCCC2)cccc1[N+](=O)[O-] | – | ? | ? | -67 | – | –
COc1ccccc1-c1nnc(N)s1 | · | – | – | – | – | –
O=C(COC(=O)c1ccc([N+](=O)[O-])o1)NC1CCCCC1 | – | 0.0082µM | 0.0082µM | – | – | –
Cn1cc(C(=O)NCc2ccc(Cl)cc2)c(=O)c2cc(S(=O)(=O)N3CCOCC3)ccc21 | – | ? | – | – | – | –
COc1ccccc1N1CCN(CCN(C(=O)c2ccc(F)cc2)c2ccccn2)CC1 | – | ? | ? | – | -116 | –
Cc1ccsc1/C=N/Nc1ccc(F)cc1F | · | – | – | – | – | –
CCOC(=O)c1cc(C(=O)OCC)c(=O)[nH]c1N1CCCC1 | – | ? | – | – | – | –
CCc1nn(CC(=O)N2CCN(c3cccc(C)c3C)CC2)c(=O)c2cc3sccc3n12 | – | – | – | · | · | –
CC(=O)c1cccc(NC(=O)CSc2nc3ccccc3nc2Cc2ccc(F)cc2)c1 | – | – | ? | · | · | –
CCCCn1c(Nc2ccccc2)nc2ccccc21 | – | – | – | – | – | –
O=C1CN(C(=O)c2ccco2)C(c2ccccc2)c2cc(Cl)ccc2N1 (configuration not stated) | – | 16µM | 16µM | – | – | –
